# ± gives the standard deviation of the averaged measurements. Over roughly 33,000 sequences, “E-score (rank enrichment, -0.5 to 0.5)” has its median near -0.0028; the highest 2% begin near 0.23. The sample as a whole holds a higher share of the highest values than the screen did.
# Tested on: 2Sb-muMax20 (muMax20 with two 1,3-bis(methyl)benzene Cys staples, A13C/A17C and Q88C/A92C, C-terminal Lys)
# Experiment: PBM 8-mer E-score (E-score (rank enrichment, -0.5 to 0.5)); higher = stronger preferential binding
# Description: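 Protein binding microarray (universal PBM chip covering all 10-mers in fixed probe flanks) with chemically synthesized human Max(13-93) bHLH-LZ analogs (not full-length Max) bearing noncanonical residues (hArg, Tha, Aib, Nle at 65) and aromatic Cys staples. Read-out per 8-mer (and its reverse complement): E-score (rank-based enrichment, -0.5 to 0.5) and Z-score of median probe intensity.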
row,Sequence,PBM 8-mer E-score
1,GTCTAGTA,0.247 ± 0.051
2,CCCCTAAA,0.0345 ± 0.052
3,AGTTATAA,0.141 ± 0.061
4,CTTGGCGC,-0.0178 ± 0.027
5,ATCAGAAT,-0.0334 ± 0.0022
6,TAGCTACA,0.0611 ± 0.017
7,ACATGGGA,0.0654 ± 0.083
8,CCGTGATA,-0.132 ± 0.043
9,ATACATTG,0.17 ± 0.021
10,ATCATTAA,0.0944 ± 0.13
11,CTCGTGCA,0.0182 ± 0.011
12,CTGGGATA,-0.0992 ± 0.038
13,AATGCATG,0.26 ± 0.017
14,CTCGGCGA,-0.0762 ± 0.055
15,ACCTATAT,0.233 ± 0.0084
16,CACTATAA,-0.0514 ± 0.028
17,ACTTTATA,0.232 ± 0.077
18,ACGGGAAT,-0.08 ± 0.016
19,ACCCACGT,0.35 ± 0.025
20,AGTATTTA,0.195 ± 0.012
21,GTACCCCA,0.195 ± 0.023
22,GAGACCCA,-0.107 ± 0.056
23,CCACGTTA,0.3181 ± 0.0019
24,AAGTACGC,0.0498 ± 0.026
25,CCATATGG,0.322 ± 0.0072

row,Sequence,PBM 8-mer E-score
1,AAAATTTC,0.0563 ± 0.036
2,GCATTTTA,0.151 ± 0.0045
3,AATTTGTA,0.0698 ± 0.0044
4,CATCGTAC,-0.0597 ± 0.0024
5,GTTTGAGA,-0.0465 ± 0.092
6,ACGTTTAG,0.0678 ± 0.079
7,AGGAATGA,0.00801 ± 0.012
8,ACCTTTAT,0.02821 ± 0.00021
9,CAGTAAGG,-0.0281 ± 0.052
10,CTCCCACC,0.27 ± 0.025
11,TGAATTAA,0.255 ± 0.0052
12,CCATATCA,0.076 ± 0.055
13,CTAATCCA,0.0132 ± 0.01
14,CAGAATTA,-0.00473 ± 0.0023
15,GATAATTA,0.0844 ± 0.0069
16,GTAAGTTA,0.0157 ± 0.033
17,CGCCTTCC,-0.134 ± 0.085
18,AGCTTCTA,-0.0235 ± 0.043
19,CGTATATA,0.185 ± 0.0076
20,CGTGGAGA,0.0751 ± 0.065
21,AATCCCCC,-0.219 ± 0.0031
22,ATAAATTA,0.307 ± 0.014
23,AGGGGCTC,0.0348 ± 0.035
24,AAAAACGA,0.256 ± 0.03
25,GGGAATAC,0.0722 ± 0.022

row,Sequence,PBM 8-mer E-score
1,AATAGGAA,-0.0166 ± 0.01
2,AACATCGA,0.0919 ± 0.039
3,CACATATA,0.21 ± 0.068
4,AACATTAC,0.17 ± 0.015
5,ATAACTTA,0.0822 ± 0.028
6,CCCGTGCG,-0.206 ± 0.01
7,ATATGGCG,0.123 ± 0.007
8,AAGGGGTG,0.117 ± 0.065
9,CTACTAAC,0.271 ± 0.02
10,AGGGTTCC,-0.294 ± 0.015
11,AAGTCAGC,-0.0311 ± 0.05
12,ATTGCTAG,0.141 ± 0.019
13,AATATGAC,0.166 ± 0.012
14,ATGGGGTG,0.238 ± 0.0055
15,GCGTATGA,0.0375 ± 0.06
16,ATAGCGAA,0.0983 ± 0.034
17,CGTGGAAC,-0.0767 ± 0.0022
18,GGCGGGAA,0.0557 ± 0.014
19,ATCGGCCC,0.0612 ± 0.096
20,GGCGCAAC,-0.0786 ± 0.013
21,ACTACACG,0.0218 ± 0.034
22,CAGCTCAG,-0.0712 ± 0.0083
23,AAATAATA,0.149 ± 0.025
24,ATACAAAC,0.182 ± 0.056
25,ATACGTAA,0.115 ± 0.0061

row,Sequence,PBM 8-mer E-score
1,TTAACTAA,0.241 ± 0.014
2,AATTAAGT,0.24 ± 0.005
3,ATATGATA,0.257 ± 0.058
4,CCACCCAA,0.128 ± 0.049
5,ACTTCACA,0.0282 ± 0.023
6,GGCCCGCC,-0.185 ± 0.11
7,TAAAGCAA,0.2878 ± 0.0008
8,AAAATCAG,-0.00194 ± 0.044
9,CATGATTA,0.236 ± 0.035
10,GATATTAC,0.187 ± 0.088
11,AATGGCGG,-0.0858 ± 0.063
12,TAACGTAA,-0.00578 ± 0.0029
13,CGTAGGAC,-0.224 ± 0.05
14,CACACCCG,-0.111 ± 0.0078
15,CACACCTA,0.251 ± 0.023
16,ATGGCTAC,0.106 ± 0.049
17,ACAGTGAT,0.142 ± 0.065
18,ATTCTGAA,0.0149 ± 0.024
19,ACACGTAC,0.0764 ± 0.051
20,CACTAATA,0.113 ± 0.031
21,TGCATGCA,0.132 ± 0.01
22,ACGATAGG,0.245 ± 0.015
23,AAAAATTA,0.0513 ± 0.022
24,ACTATACG,0.156 ± 0.033
25,CCACGTTC,0.0604 ± 0.011

row,Sequence,PBM 8-mer E-score
1,GGTATCTA,0.0221 ± 0.013
2,AGTAATAG,0.255 ± 0.043
3,ACCGTAGC,-0.0428 ± 0.011
4,CTTCTCGC,0.0717 ± 0.022
5,AACCATAC,-0.0703 ± 0.11
6,TTAATCAA,0.0337 ± 0.0076
7,AGATGTAT,0.181 ± 0.031
8,CAACATGG,0.138 ± 0.066
9,CCCAATTC,0.247 ± 0.0082
10,ACCCTCCT,-0.0718 ± 0.019
11,ACACCCCA,0.224 ± 0.036
12,AATTAAGA,0.216 ± 0.038
13,AACTGAGG,-0.066 ± 0.0013
14,AGTAGGGA,0.0636 ± 0.013
15,ATATTTAA,0.256 ± 0.024
16,CACACAAA,0.167 ± 0.033
17,CATACTCG,0.0129 ± 0.075
18,TCTCCGCA,-0.148 ± 0.043
19,AAACATAC,0.199 ± 0.015
20,GCGACATA,-0.0543 ± 0.01
21,CACATTAC,0.235 ± 0.017
22,CCCTATTA,0.0897 ± 0.046
23,ACTAAGGC,0.00844 ± 0.07
24,ACATGTAT,0.267 ± 0.0098
25,CGTTCTAA,0.032 ± 0.071

row,Sequence,PBM 8-mer E-score
1,CAATTCCG,-0.0516 ± 0.045
2,GGCTATTA,0.116 ± 0.04
3,ACTCCCCG,0.168 ± 0.015
4,AGGGGTGA,0.16 ± 0.05
5,CGGTGGGA,0.00626 ± 0.078
6,ATTGTTGC,0.00699 ± 0.061
7,CGCCCCAG,0.0881 ± 0.046
8,AAGCCGTG,-0.228 ± 0.057
9,ATACAGTG,0.237 ± 0.028
10,CCGTGCAC,0.126 ± 0.009
11,AATGAGGC,0.0433 ± 0.059
12,AGTAATTA,0.202 ± 0.03
13,ATTCCAAT,-0.0251 ± 0.027
14,GATGATCC,-0.0779 ± 0.039
15,ATTGCATA,0.228 ± 0.028
16,ATAAAAAT,0.136 ± 0.028
17,CAACCCAA,-0.0401 ± 0.029
18,GGGTGGGA,0.314 ± 0.026
19,GGCCGCAC,-0.0381 ± 0.06
20,GTACAAAC,0.028 ± 0.04
21,AGTAGGGC,0.0716 ± 0.0035
22,AATATTAA,0.335 ± 0.045
23,AGGGTTGC,-0.0164 ± 0.024
24,ACCTTTCC,0.0327 ± 0.034
25,CTAACAAG,0.0426 ± 0.045

row,Sequence,PBM 8-mer E-score
1,ATAAGCTG,0.0487 ± 0.092
2,CTATGATA,0.0532 ± 0.035
3,GCATGTAC,0.172 ± 0.024
4,GGCTAGCA,0.0623 ± 0.01
5,CATCTACA,0.137 ± 0.025
6,ACGATAGC,0.0621 ± 0.019
7,GACGTGGC,-0.00165 ± 0.017
8,AACGCTCT,-0.0435 ± 0.014
9,ATATCGAT,0.23 ± 0.013
10,ATACAACC,-0.0388 ± 0.043
11,CCGCCCCC,-0.265 ± 0.034
12,CTGGGGAA,-0.106 ± 0.0058
13,GTCGGGCA,-0.103 ± 0.025
14,AGTGGGTA,0.121 ± 0.042
15,TACGTACA,0.198 ± 0.0031
16,ACCCCTCC,0.258 ± 0.052
17,CGAAACAA,0.0409 ± 0.023
18,GTTAATGA,0.148 ± 0.06
19,CCTCAGCC,-0.0948 ± 0.096
20,AGTTAACA,0.138 ± 0.09
21,CGATATAA,0.262 ± 0.066
22,CTATATAC,0.214 ± 0.027
23,ACTATAGA,0.118 ± 0.11
24,TGTTATAA,0.261 ± 0.021
25,GCGCGGGA,-0.038 ± 0.036

# Source: the supplement of paper PMC12636033
